Test results reported in PubChem BioAssay (EPA / NIEHS).
Results filed as inconclusive are left out. More than one record can exist for a structure, and the calls need not agree. Calls of active or inactive are those of the source. Rule for the calls, unless noted: active = hit-call score of the fitted dose curve at least 0.9, where 1 is the maximum; inactive = score below 0.9.

Experiments:
[1] = BSK_3C_TissueFactor: BioMAP Diversity Plus: 3C Assay for Tissue Factor Biomarker Activity (AID 2282997); details: BioMAP 3C HUVEC, tissue factor biomarker readout; actives raise or lower the signal
Outline: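 Dosing of human umbilical vein endothelial cells preceded a 24 h incubation. Tissue Factor was then read by ELISA, with increases and decreases both scored relative to DMSO controls.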

[2] = BSK_3C_uPAR: BioMAP Diversity Plus: 3C Assay for Urokinase-type plasminogen activator receptor (uPAR) Biomarker Activity (AID 2282998); details: BioMAP 3C HUVEC, uPAR biomarker ELISA; actives raise or lower the signal
Outline: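 Primary human umbilical vein endothelial cells, 3C system; surface uPAR measured by ELISA 24 h after dosing. Cytotoxicity via SRB total protein in parallel cultures; bidirectional fit against DMSO.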

[3] = BSK_3C_VCAM1: BioMAP Diversity Plus: 3C Assay for Vascular cell adhesion molecule 1 (VCAM1) Biomarker Activity (AID 2282999); details: BioMAP 3C HUVEC, VCAM1 ELISA, cytokine-stimulated; actives raise or lower the signal
Outline: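 Human umbilical vein endothelial cells (3C system), biomarker read by ELISA 24 h after dosing; bidirectional fit against DMSO baseline. Cytotoxicity tracked by SRB total-protein staining in parallel cultures at biomarker time.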

[4] = BSK_4H_Eotaxin3: BioMAP Diversity Plus: 4H Assay for Eotaxin 3 Biomarker Activity (AID 2283000); details: primary human endothelial cells (HUVEC); actives raise or lower the signal
Outline: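 Human umbilical vein endothelial cells (BSK_4H system) dosed with test chemical; Eotaxin-3 (CCL26) measured by ELISA 24 h after dosing. Bidirectional curve fitting relative to DMSO negative control as baseline.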

[5] = read-out: Intercellular Adhesion Molecule 1 (ICAM1), ICAM1 (gene 3383); test: BSK_3C_ICAM1: BioMAP Diversity Plus: 3C Assay for Intercellular Adhesion Molecule 1 (ICAM1) Biomarker Activity (AID 2283003); details: primary human endothelial cells (HUVEC); actives raise or lower the signal
Outline: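 HUVEC primary cells stimulated under 3C conditions; ICAM1 measured by ELISA 24 h after compound dosing. Curves fitted bidirectionally against the DMSO baseline. Overt cytotoxicity checked by SRB staining of parallel cultures.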

[6] = read-out: Interleukin-1 alpha (IL1a), IL1A (gene 3552); test: BSK_BE3C_IL1a: BioMAP Diversity Plus: BE3C Assay for Interleukin-1 alpha (IL1a) Biomarker Activity (AID 2283016); details: primary human bronchial epithelial cells; actives raise or lower the signal
Outline: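 Human primary bronchial epithelial cells, 24 h chemical exposure; IL-1a quantified by ELISA, fitted bidirectionally against DMSO. Cytotoxicity assessed in parallel by SRB total-protein staining at the time of measurement.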

[7] = read-out: Monocyte Chemoattractant Protein-1 (MCP1), CCL2 (gene 6347); test: BSK_3C_MCP1: BioMAP Diversity Plus: 3C Assay for Monocyte Chemoattractant Protein-1 (MCP1) Biomarker Activity (AID 2283017); details: primary human endothelial cells (HUVEC); actives raise or lower the signal
Outline: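 MCP-1 was measured by ELISA 24 h after dosing in primary HUVEC 3C cultures and fitted in both directions relative to DMSO; cytotoxicity was checked by SRB total-protein staining in parallel wells.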

[8] = read-out: Monocyte Chemoattractant Protein-1 (MCP1), CCL2 (gene 6347); test: BSK_4H_MCP1: BioMAP Diversity Plus: 4H Assay for Monocyte Chemoattractant Protein-1 (MCP1) Biomarker Activity (AID 2283018); details: primary human endothelial cells (HUVEC); actives raise or lower the signal
Outline: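 Human umbilical vein endothelial cells (4H system) exposed to chemicals for 24 h in 96-well format. MCP-1 measured by ELISA; bidirectional fitting against DMSO, with SRB total-protein staining in parallel cultures for cytotoxicity.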

[9] = read-out: Human Leukocyte Antigen - DR isotype (HLADR), HLA-DRA (gene 3122); test: BSK_3C_HLADR: BioMAP Diversity Plus: 3C Assay for Human Leukocyte Antigen - DR isotype (HLADR) Biomarker Activity (AID 2283019); details: primary human endothelial cells (HUVEC); actives raise or lower the signal
Outline: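 Bidirectional fitting against DMSO was applied to the HLA-DR ELISA signal from human umbilical vein endothelial cells, 24 h post-dose. Cytotoxicity came from parallel SRB total-protein staining; 3C proliferation was counted by SRB at 48 h.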

[10] = read-out: Interleukin-8 (IL8), CXCL8 (gene 3576); test: BSK_3C_IL8: BioMAP Diversity Plus: 3C Assay for Interleukin-8 (IL8) Biomarker Activity (AID 2283020); details: primary human endothelial cells (HUVEC); actives raise or lower the signal
Outline: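 Primary human umbilical vein endothelial cells were dosed for 24 h. IL-8 was quantified by ELISA and fitted bidirectionally against DMSO. Cytotoxicity was assessed in parallel cultures by SRB staining at 560 nm.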

[11] = read-out: Monokine induced gamma interferon (MIG), CXCL9 (gene 4283); test: BSK_3C_MIG: BioMAP Diversity Plus: 3C Assay for Monokine induced gamma interferon (MIG) Biomarker Activity (AID 2283021); details: primary human endothelial cells (HUVEC); actives raise or lower the signal;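 for AC50: MIG protein level measured by immunoassay in the treated endothelial cultures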
Outline: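 HUVEC primary endothelial cultures dosed with chemical; MIG quantified by ELISA at 24 h. Data fitted bidirectionally against DMSO control, with parallel SRB total-protein staining for cytotoxicity.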

[12] = BSK_3C_SRB: Viability Assessment in the BioMAP Diversity Plus: 3C Assay (AID 2283023); details: primary human endothelial cells (HUVEC);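 note: fitted both ways against DMSO so a hit may be signal rise or drop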
Outline: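 Cytotoxicity readout in parallel HUVEC 3C cultures: after 24 h compound exposure, cells fixed with 10% TCA, stained with 0.1% SRB and read at 560 nm. Gain or loss relative to DMSO fitted.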

[13] = read-out: Matrix Metallopeptidase 1 (MMP1), MMP1 (gene 4312); test: BSK_BE3C_MMP1: BioMAP Diversity Plus: BE3C Assay for Matrix Metallopeptidase 1 (MMP1) Biomarker Activity (AID 2283024); details: primary human bronchial epithelial cells; actives raise or lower the signal
Outline: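 Human primary bronchial epithelial cells (BE3C system) dosed for 24 h; MMP-1 quantified by ELISA. Bidirectional fit against DMSO; cytotoxicity tracked in parallel cultures by SRB total-protein staining.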

[14] = BSK_4H_SRB: Viability Assessment in the BioMAP Diversity Plus: 4H Assay (AID 2283027); details: primary human endothelial cells (HUVEC);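 note: cells exposed to compound for 24 h before staining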;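 for AC50: curves fitted both ways versus DMSO so AC50 may be loss or gain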
Outline: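 Human umbilical vein endothelial cells, 24 h after chemical dosing; total protein measured by 0.1% sulforhodamine B staining after 10% TCA fixation, read at 560 nm. Bidirectional fitting against DMSO.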

[15] = BSK_BE3C_SRB: Viability Assessment in the BioMAP Diversity Plus: BE3C Assay (AID 2283028); details: primary human bronchial epithelial cells
Outline: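 Cytotoxicity read-out: SRB (0.1%) staining of TCA-fixed (10%) human lung bronchial epithelial cells, absorbance 560 nm, 24 h post-dosing. Curves fitted both directions relative to DMSO.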

[16] = read-out: Matrix Metallopeptidase 1 (MMP1), MMP1 (gene 4312); test: BSK_hDFCGF_MMP1: BioMAP Diversity Plus: hDFCGF Assay for Matrix Metallopeptidase 1 (MMP1) Biomarker Activity (AID 2283064); details: primary human foreskin fibroblasts; actives raise or lower the signal
Outline: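 Primary human foreskin fibroblasts exposed to chemicals for 24 h; MMP1 measured by ELISA. Cytotoxicity tracked by SRB staining in parallel cultures; bidirectional fit relative to DMSO.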

[17] = read-out: E-selectin (Homo sapiens) (UniProt P16581); test: BSK_SAg_Eselectin: BioMAP Diversity Plus: SAg Assay for Eselectin Biomarker Activity (AID 2283091); details: primary human HUVEC with PBMC; actives raise or lower the signal
Outline: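 Cell-surface E-selectin is read by ELISA at 24 h in the SAg co-culture of HUVEC and PBMC. Curves are fitted in both directions relative to DMSO. Parallel SRB total-protein staining tracks overt toxicity.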

[18] = BSK_SAg_PBMCCytotoxicity: PBMC Cytotoxicity Assessment in the BioMAP Diversity Plus: SAg Assay (AID 2283093); details: primary human HUVEC with PBMC;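 note: PBMC viability measured as Alamar Blue reduction fluorescence at 546/580 nm; fitted both ways against DMSO so a hit may be loss or gain of signal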;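 for AC50: PBMC superantigen activated with SEB plus TSST-1 one hour after compound addition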
Outline: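 HUVEC/PBMC co-culture; PBMC exposed to chemical 1 h before SEB and TSST-1 activation (20 ng/mL each), incubated 90 h, then Alamar Blue 6 h, fluorescence 546/580 nm. Bidirectional fit versus DMSO baseline.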

[19] = read-out: Interleukin-8 (IL8), CXCL8 (gene 3576); test: BSK_SAg_IL8: BioMAP Diversity Plus: SAg Assay for Interleukin-8 (IL8) Biomarker Activity (AID 2283094); details: primary human HUVEC with PBMC; actives raise or lower the signal
Outline: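 Human umbilical vein endothelial cells co-cultured with PBMC, stimulated with superantigen; IL-8 measured by ELISA 24 h after chemical dosing. Bidirectional fitting versus DMSO; SRB staining in parallel cultures tracks cytotoxicity.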

[20] = target: Retinoic acid receptor RXR-alpha (Homo sapiens) (UniProt P19793); test: OT_NURR1_NURR1RXRa_0480: Odyssey Thera (OT) 8-hour HEK293T Protein Complementation Assay for Nurr1/retinoid X receptor (RXR) (AID 2283385; active = hit-call score of the fitted dose curve at least 0.9, where 1 is the maximum)
Sequence of Retinoic acid receptor RXR-alpha (Homo sapiens) (P19793 whole entry, looked up, the tested form may be a part): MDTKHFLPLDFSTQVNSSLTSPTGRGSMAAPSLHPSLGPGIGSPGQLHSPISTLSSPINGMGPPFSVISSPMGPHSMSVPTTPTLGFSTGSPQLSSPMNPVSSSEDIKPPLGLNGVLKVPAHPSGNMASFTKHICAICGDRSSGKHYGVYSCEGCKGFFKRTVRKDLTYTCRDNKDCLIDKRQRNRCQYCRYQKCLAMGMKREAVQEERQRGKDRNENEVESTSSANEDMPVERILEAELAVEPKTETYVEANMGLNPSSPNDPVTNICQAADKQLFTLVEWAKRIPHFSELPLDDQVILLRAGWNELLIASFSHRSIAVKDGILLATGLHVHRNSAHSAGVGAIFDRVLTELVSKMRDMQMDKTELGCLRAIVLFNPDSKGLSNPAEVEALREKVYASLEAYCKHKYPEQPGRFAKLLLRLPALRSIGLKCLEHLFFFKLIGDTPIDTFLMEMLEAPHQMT
Outline: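 HEK293T cells expressing Nurr1 and RXRα fused to reporter fragments (protein-fragment complementation); fluorescence measured 8 h after dosing. Gain of signal fitted relative to DMSO.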

Measured: AC50

Sequence of E-selectin (Homo sapiens) (P16581 whole entry, looked up): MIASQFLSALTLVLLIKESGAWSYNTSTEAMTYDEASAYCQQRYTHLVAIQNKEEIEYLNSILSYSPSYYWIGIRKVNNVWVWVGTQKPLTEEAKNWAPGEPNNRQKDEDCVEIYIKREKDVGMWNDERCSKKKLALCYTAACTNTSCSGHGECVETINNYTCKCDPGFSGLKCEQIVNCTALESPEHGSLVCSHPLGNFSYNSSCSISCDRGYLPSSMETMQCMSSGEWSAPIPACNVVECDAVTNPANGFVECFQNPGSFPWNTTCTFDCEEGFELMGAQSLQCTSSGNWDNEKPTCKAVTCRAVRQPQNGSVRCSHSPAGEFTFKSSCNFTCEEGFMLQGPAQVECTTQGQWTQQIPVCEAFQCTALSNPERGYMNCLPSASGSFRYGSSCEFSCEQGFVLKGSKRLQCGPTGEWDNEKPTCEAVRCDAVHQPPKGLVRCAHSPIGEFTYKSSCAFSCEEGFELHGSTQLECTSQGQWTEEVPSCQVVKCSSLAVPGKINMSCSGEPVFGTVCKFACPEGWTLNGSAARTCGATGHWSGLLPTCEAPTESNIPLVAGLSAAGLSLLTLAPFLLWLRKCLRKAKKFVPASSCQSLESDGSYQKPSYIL

CC[N+](CC)(CC(=O)Nc1c(C)cccc1C)Cc1ccccc1
inactive: [1] | [2] | [3] | [4] | [5] | [6] | [7] | [8] | [9] | [10] | [11] | [12] | [13] | [14] | [15] | [16] | [17] | [18] | [19] | [20]

COC(=O)/C=C\C(=O)OC
inactive: [1] | [2] | [3] | [4] | [5] | [6] | [7] | [8] | [9] | [10] | [11] | [12] | [13] | [14] | [15] | [16] | [18] | [19]
active: [17] 9.12 µM

CCOC(=O)c1ccccc1
inactive: [20]

O=C(CC(C(=O)OC1CCCCC1)S(=O)(=O)O)OC1CCCCC1 (stereo not given)
inactive: [20]

CN(C)Cc1cc(C(C)(C)C)c(O)c(C(C)(C)C)c1
active: [16] 20 µM | [17] 20 µM | [18] 28.7 µM | [19] 20 µM
inactive: [1] | [2] | [3] | [4] | [5] | [6] | [7] | [8] | [9] | [10] | [11] | [12] | [13] | [14] | [15] | [16] | [17] | [18] | [19]

CCCCCCCCCCC1CO1 (stereo not given)
inactive: [13] | [15] | [19]
active: [1] 30.8 µM | [2] 33.7 µM | [3] 34.8 µM | [4] 36.9 µM | [5] 36.2 µM | [6] 31.5 µM | [7] 31 µM | [8] 33.8 µM | [9] 28.6 µM | [10] 32.8 µM | [11] 34.4 µM | [12] 35.2 µM | [14] 30 µM | [16] 20 µM | [17] 20 µM | [18] 29.5 µM

O=C(OCc1ccccc1)c1ccccc1
inactive: [20]

CCCCCC[C@@H](O)C/C=C\CCCCCCCC(=O)O
inactive: [20]
